Values joined by “and” are separate entries in the source; they are usually repeats but may differ in a detail not shown here. Equal entries are not always repeated. About 79,000 compounds went through this panel and 15% of them were active in at least one assay; those are over-represented in the sample as a whole. Active and inactive are the calls of the source. No stated cut-off is given here; in the data, active means growth inhibition above about 70%; inactive means the rest.
How the values were obtained:
[1] = NCI Yeast Anticancer Drug Screen. Data for the rad50 strain (AID 155);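 further: 0% = growth of vehicle-only cultures of the same strain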; settings: S. cerevisiae rad50 strain growth inhibition; at 50.0 µM; stronger effect = higher value
In short: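 Growth of the mutant yeast was measured after compound exposure and referenced to vehicle-treated cultures.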

[2] = NCI Yeast Anticancer Drug Screen. Data for the mec2-1 strain (AID 157); settings: S. cerevisiae mec2-1 strain, at 50.0 µM, stronger effect = higher value
In short: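 Using mec2-1 yeast: add compound, measure growth, express inhibition versus vehicle-treated cultures.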

[3] = NCI Yeast Anticancer Drug Screen. Data for the sgs1 mgt1 strain (AID 161);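 further: 0% = growth of cultures given vehicle only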; settings: S. cerevisiae sgs1 mgt1 strain, at 50.0 µM, stronger effect = higher value
In short: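 Compounds are added to genetically altered yeast, and growth is compared with cultures given vehicle alone to give percent inhibition.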

[4] = NCI Yeast Anticancer Drug Screen. Data for the cln2 rad14 strain (AID 165);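 further: 0% = growth equal to vehicle treated cultures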; settings: S. cerevisiae cln2 rad14 strain, at 50.0 µM, stronger effect = higher value
In short: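 Yeast strain cln2 rad14, bearing defects in cell cycle control and DNA repair, serves as the test system; values reflect growth inhibition compared with vehicle.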

[5] = NCI Yeast Anticancer Drug Screen. Data for the bub3 strain (AID 167); settings: S. cerevisiae bub3 mutant strain, at 50.0 µM, stronger effect = higher value
In short: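 Whole-cell yeast assay. The mutant strain was incubated with compounds, and growth inhibition was determined by comparison with vehicle-treated cells.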

[6] = NCI Yeast Anticancer Drug Screen. Data for the mlh1 rad18 strain (AID 175); settings: S. cerevisiae mlh1 rad18 strain growth inhibition; at 50.0 µM; stronger effect = higher value
In short: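 Steps: expose repair-defective yeast to compound; measure growth; express inhibition against vehicle-treated controls.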

Measured: growth inhibition

O=C(O)C(F)(F)F.O=C(O)C(F)(F)F.O=C(O)C(F)(F)F.O=C(O)C(F)(F)F.[Rh].[Rh]
inactive: [1] 26.8% | [2] 17.1% | [3] 22.1% | [4] 21.2% | [5] 21.4% | [6] 28%

CN(C)CCNC(=O)c1ccc([N+](=O)[O-])c(C(C)(C)C(=O)Nc2ccc(N(CCCl)CCCl)cc2)c1
inactive: [1] -1% | [2] -24.4% | [3] 8.9% | [4] -44.2% | [5] -10.8% | [6] -24.9%

CCN(CC)C(=S)SCc1ccccc1OC(=O)NC
inactive: [1] -4.35% | [2] -8.6% | [3] 7.2% | [4] -43.5% | [5] 33.1% | [6] -5.95%

CC1(C)N=C(N)N=C(N)N1c1ccc(CCc2ccc(S(=O)(=O)F)cc2)cc1
inactive: [1] 9.15% | [2] 7% | [3] -7.3% | [4] -6.2% | [5] -8.7% | [6] 7.65%

O=C1OC(=O)C2C3C=CC(O3)C12 (stereo unspecified)
inactive: [1] -9.15% and -16.2% and 22.6% | [2] -14.2% and -0.8% and -0.1% | [3] -25.2% and 3.95% and 14.6% | [4] 6% and 1.55% and 10.6% | [5] -42.2% and -28.7% and 6.3% | [6] -6.4% and -16.8% and 19.6%

N#C[S-].N#C[S-].[Au+3].[Au+3].[CH3-].[CH3-].[CH3-].[CH3-]
inactive: [1] 51.4% | [2] 11% | [3] 61.5% | [4] 33.4% | [5] 12.5% | [6] 53.5%

O=C1NC2(CCCCC2)C(=O)N1CCCCCN(CCCl)CCCl
inactive: [1] 22.8% | [2] 18.4% | [3] 2.1% | [4] -25.4% | [5] -9.75% | [6] -0.3%

CN(N=O)C1=NC2(CCCCC2)P(=O)(NNc2ncccn2)O1 (stereo unspecified)
inactive: [1] 0.9% | [2] -17.9% | [3] -15.2% | [4] 9.85% | [5] 11.2% | [6] 13.1%

[Br][Co][Br].[NH-]CC[NH-].[NH-]CC[NH-]
inactive: [1] 28.4% | [2] 15.6% | [3] 18.4% | [4] -6.95% | [5] 22.9% | [6] 17.8%

N#CC(C#N)/C=C/[Se]c1ccccc1
inactive: [1] 14.2% | [2] 1.65% | [3] 2.1% | [4] 26.8% | [5] 0.35% | [6] 3.6%

CSP(=S)(SC)SC
inactive: [1] 24% | [2] -5.7% | [3] 13.4% | [4] 22.1% | [5] -7.95% | [6] -15.8%

CN1CCC2(CC1)c1ccccc1-c1ccccc12
inactive: [1] -7.7% | [2] -20.6% | [3] -2.6% | [4] -25% | [5] -12.7% | [6] -38.7%

COC1=C(OC)C23CCc4ccc(OC)c(O)c4C2(CCN3)CC1=O (stereo unspecified)
inactive: [1] 7.5% | [2] -10.7% | [3] 25.2% | [4] 14.1% | [5] 1.6% | [6] -27.4%

CNC(=O)c1cn(C2OC(CO)C(O)C2O)c2ncnc(N)c12 (stereo unspecified)
inactive: [1] -5.95% | [2] 8.3% | [3] 4.7% | [4] -1.25% | [5] -1.05% | [6] 5.65%

CN(C)CCN=C(N)N[N+](=O)[O-]
inactive: [1] 1.35% | [2] 3.75% | [3] -15.4% | [4] -96.4% | [5] 2.4% | [6] -38%

N.N.N.N.N#N.N#N.[Cl-].[Os+6]
inactive: [1] -25.4% | [2] -24.1% | [3] -34.6% | [4] -7.95% | [5] -35.4% | [6] -39%

OC(COc1cccc2ccccc12)CN(CCCl)CCCl (stereo unspecified)
inactive: [1] 6.85% | [2] -12.5% | [3] -5.6% | [4] 4.05% | [5] 8.55% | [6] -30.1%

COC(=O)/C=C/[C@@H]1[C@H](C)N1S(=O)(=O)c1ccc(C)cc1 (stereo partly specified)
inactive: [1] -9.7% | [2] -11.3% | [3] 11.7% | [4] 6.95% | [5] 13.9% | [6] -23.5%

NCCN1CC2CCC(CC2)C1
inactive: [1] -53.1% | [2] -48.3% | [3] -27.1% | [4] -5.75% | [5] -3.55% | [6] -11.7%

Cc1cc(Cl)ccc1N
inactive: [1] 32.4% | [2] 6.1% | [3] 0.65% | [4] 12.2% | [5] 24.4% | [6] 21.4%

COc1cccc(/C=N/[N-]C(=O)c2ccncc2)c1[O-].[Ni+2].[OH3+]
inactive: [1] -14.6% | [2] -4.05% | [3] -12.1% | [4] 18.1% | [5] -12.2% | [6] -14.2%

[Br][Hg][CH]1CCC2CCCC1O2 (stereo unspecified)
active: [1] 99.5% | [2] 99.2% | [3] 99.5% | [4] 99% | [5] 99.3% | [6] 99.5%

CC(=O)C(=O)c1ccccc1
inactive: [1] -14.6% | [2] 6.5% | [3] -0.45% | [4] -25.8% | [5] -19.7% | [6] -21.5%

N/C(=N\S(=O)(=O)c1ccccc1)N[N+](=O)[O-]
inactive: [1] 5.15% and -5.6% | [2] -1.15% and -8.9% | [3] -9.05% and -5.2% | [4] -39.2% and -2.6% | [5] -9.25% and 7.05% | [6] 4.45% and -9.75%

C/C=C/CC1(c2ccccc2)C(=O)NC(=S)NC1=O
inactive: [1] 10.2% | [2] -15% | [3] 6.3% | [4] -42.3% | [5] -6% | [6] 5.9%

C/C=C(\C)C(=O)N[C@@H](c1ccccc1)[C@@H](O)C(=O)OC1C[C@@]2(O)[C@@H](OC(=O)c3ccccc3)[C@@H]3[C@]4(OC(C)=O)CO[C@@H]4C[C@H](O)[C@@]3(C)C(=O)[C@H](OC(C)=O)C(=C1C)C2(C)C (stereo partly specified)
inactive: [1] 34.1% | [2] 13.6% | [3] 13.8% | [4] 16.9% | [5] 21.4% | [6] 29.9%

C1=C[N-]c2c3c(ccc2=C1)=CC=C[N-]3.C1=C[N-]c2c3c(ccc2=C1)=CC=C[N-]3.[Cl][Ru][Cl]
active: [1] 70.3%
inactive: [2] 28.3% | [3] 49% | [4] 44.4% | [5] 61% | [6] 33.8%

CCCCC1CN1C(=N)OCC (stereo unspecified)
inactive: [1] 6.65% | [2] -0.6% | [3] 15.4% | [4] 59.1% | [5] 0.9% | [6] 29.1%

COC(=O)C1=NNC2(c3ccccc3Sc3ccccc32)C1C(=O)OC (stereo unspecified)
inactive: [1] -8.95% | [2] -8.25% | [3] -12.5% | [4] 25.5% | [5] -18.9% | [6] -11.8%

CCCCC(CC)COP(OCC(CC)CCCC)OCC(CC)CCCC.[Cl][Sn][Cl] (stereo unspecified)
inactive: [1] -8.1% | [2] 16.1% | [3] 14.9% | [4] -10.4% | [5] -6.2% | [6] 21%

OCN1CCC23c4c5ccc(O)c4OC2C(O)C=CC3C1C5 (stereo unspecified)
inactive: [1] -4.75% | [2] -3.4% | [3] 3.35% | [4] -68.5% | [5] 20.1% | [6] -12%

Nc1ncnc2c1ncn2C1OC(CO)C2NP(=O)(N(CCCl)CCCl)OC21 (stereo unspecified)
inactive: [1] 6.1% and 16.9% | [2] -6.2% and 1.7% | [3] -22.1% and -19.3% | [4] -8.1% and 5.15% | [5] -6.15% and -15.6% | [6] -38% and -8.55%

COc1ccc(C(N)Cc2cc(OC)c(OC)c(OC)c2)cc1 (stereo unspecified)
inactive: [1] -14.9% | [2] 6.1% | [3] 2.9% | [4] -10.5% | [5] 7.8% | [6] -8.6%

C1CN(P(N2CCOCC2)N2CCOCC2)CCO1
inactive: [1] -17.6% | [2] -70.3% | [3] -9.25% | [4] 18.1% | [5] -10.4% | [6] -28.4%

O=C1NC(=O)C(=O)C(=O)N1
inactive: [1] -16.2% | [2] 8.15% | [3] -1.75% | [4] -32.2% | [5] 1% | [6] 0.5%

CCCCC(CC)C(=O)O (stereo unspecified)
inactive: [1] -12.6% and 33.9% | [2] -0.3% and 11.5% | [3] -1.65% and -1.3% | [4] 0.2% and 6% | [5] -13.7% and 6.6% | [6] -10.7% and 7%

CCC[C@H]1CCCCN1
inactive: [1] 27.1% | [2] 12.7% | [3] 23.4% | [4] 18.9% | [5] -13% | [6] 3.6%

CCN(CC)C1=C(N(CC)CC)C(N(CC)CC)=C(N(CC)CC)C1=O.[C-]#[O+].[C-]#[O+].[C-]#[O+].[Fe]
inactive: [1] -45.6% | [2] -13.2% | [3] -22.1% | [4] -2.65% | [5] -16.6% | [6] -33.8%

COc1ccc2c(c1OC)C[C@@H]1c3c(cc4c(c3-2)OCO4)CCN1C
inactive: [1] 21.2% | [2] -30.2% | [3] -23.6% | [4] -14.6% | [5] -0.6% | [6] -56.5%

[CH3][Sn]([CH3])([CH3])[O][N+](=O)[O-]
inactive: [1] 25.6% | [2] 2.65% | [3] 44.6% | [4] 2.55% | [5] 48.7% | [6] 18.9%

Cc1cc(-c2ccccc2)cc(C)[n+]1CC[n+]1c(C)cc(-c2ccccc2)cc1C
inactive: [1] -14.9% | [2] -10.7% | [3] -5.85% | [4] -47.7% | [5] 3.4% | [6] -19.4%

CCCCCCCCCCCCCCC(=O)[O][Hg][c]1ccccc1
active: [1] 99.2% | [2] 98.9% | [3] 99.5% | [4] 99% | [5] 99.2% | [6] 99.1%

N#Cc1ccccc1Cl
inactive: [1] 8.05% | [2] -8.4% | [3] 5.45% | [4] 20.7% | [5] 24.2% | [6] 40%

CCCCN1CCC2(CC1)COCc1ccccc12
inactive: [1] 57.2% | [2] 34.3% | [3] 42% | [4] 28.7% | [5] 54.9% | [6] 44.1%

O=C(N/N=C/c1cc(Br)cc(Br)c1[O-])c1ccccc1O.O=C(N/N=C/c1cc(Br)cc(Br)c1[O-])c1ccccc1O.[Cl-].[Fe+3]
inactive: [1] -3.25% | [2] 0.15% | [3] -4.95% | [4] -30.1% | [5] 12.1% | [6] 13.3%

O=C(O)COc1ccccc1
inactive: [1] 10.9% and -7.6% | [2] 9.2% and 1.65% | [3] 5.8% and -36.2% | [4] -16.6% and 6.7% | [5] -10.2% and -17.4% | [6] -13.2% and -0.15%

— PubChem BioAssay (NCI)
